Consider five compounds from PubChem BioAssay.

Active and inactive are the calls of the source. Unless noted, no rule for the calls is given here.

Assay [1] can be described thus: compounds binding Alexa647 anti-His antibody – biochemical, small-molecule microarray, 635 nm fluorescence, artefact control for SMM control protein annotation, primary screen (AID 1128).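 Also: score merges feature fluorescence with signal-to-noise for each printed compound spot.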 As to conditions: higher = more signal.
Assay [2] relates to Human papillomavirus type 1a E7 protein (residues 1-88). Kind of assay: HPV1a E7 small-molecule binders, primary screen, biochemical, small-molecule microarray, residues 1-88, 635 nm (AID 1129). As to conditions: small-molecule microarray binding, fluorescence 635 nm; higher = more signal.
The target in assay [3] is Focal adhesion kinase 1 (Homo sapiens) (UniProt Q05397). In words: PTK2 protein binding on printed compound slides – biochemical, small-molecule microarray, 635/667 nm fluorescence, BSA, DTT, primary screen (AID 1130).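 Also: composite of spot emission at 667 nm and signal to noise over triplicate slides.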 As to conditions: 635 nm fluorescence, higher = more signal.
Focal adhesion kinase 1 (Homo sapiens), sequence (Q05397 whole entry, looked up): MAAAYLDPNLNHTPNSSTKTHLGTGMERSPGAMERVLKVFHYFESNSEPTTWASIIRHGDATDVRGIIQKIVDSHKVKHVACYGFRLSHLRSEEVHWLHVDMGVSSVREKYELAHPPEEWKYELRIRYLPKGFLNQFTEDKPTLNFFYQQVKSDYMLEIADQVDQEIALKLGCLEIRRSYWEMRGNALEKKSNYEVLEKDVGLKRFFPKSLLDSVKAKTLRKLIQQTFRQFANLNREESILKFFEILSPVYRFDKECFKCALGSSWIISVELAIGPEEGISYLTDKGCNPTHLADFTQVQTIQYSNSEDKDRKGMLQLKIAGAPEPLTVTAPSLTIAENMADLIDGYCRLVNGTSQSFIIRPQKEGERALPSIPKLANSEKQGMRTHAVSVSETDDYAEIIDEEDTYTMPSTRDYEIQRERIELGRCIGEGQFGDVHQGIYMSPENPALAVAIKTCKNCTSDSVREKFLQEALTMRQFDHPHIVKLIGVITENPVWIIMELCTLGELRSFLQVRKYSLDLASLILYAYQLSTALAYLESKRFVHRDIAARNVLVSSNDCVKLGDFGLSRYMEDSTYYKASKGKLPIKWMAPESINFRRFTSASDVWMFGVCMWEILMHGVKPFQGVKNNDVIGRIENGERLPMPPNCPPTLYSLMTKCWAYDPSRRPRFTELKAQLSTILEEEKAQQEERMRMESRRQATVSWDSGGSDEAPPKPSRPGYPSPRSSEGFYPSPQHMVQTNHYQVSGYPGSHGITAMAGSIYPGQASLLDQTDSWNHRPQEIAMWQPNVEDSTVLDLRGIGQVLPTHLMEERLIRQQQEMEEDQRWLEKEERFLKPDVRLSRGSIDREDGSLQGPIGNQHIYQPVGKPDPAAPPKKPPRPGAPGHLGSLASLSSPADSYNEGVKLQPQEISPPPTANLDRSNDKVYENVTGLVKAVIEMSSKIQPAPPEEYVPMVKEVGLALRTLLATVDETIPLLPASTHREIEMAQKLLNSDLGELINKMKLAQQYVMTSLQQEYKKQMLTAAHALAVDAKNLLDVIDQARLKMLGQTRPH
The subject of assay [4] is Fibrinogen (Alexa647-labelled). In words: Alexa647-fibrinogen binding to printed small molecules – biochemical, small-molecule microarray, 635/667 nm fluorescence, artefact control for SMM control-protein annotation, profiling panel (AID 1131).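 Also: z-score merges 667 nm fluorescence with per-spot signal-to-noise over triplicate slides.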 As to conditions: fibrinogen-A647 binding fluorescence, higher = more signal.
In assay [5] the target is Follistatin (Homo sapiens) (UniProt P19883). Kind of assay: FST protein binding to printed compounds – biochemical, small-molecule microarray, 635/667 nm fluorescence, primary screen (AID 1132). As to conditions: 635 nm fluorescence, higher = more signal.
Follistatin (Homo sapiens), sequence (P19883 whole entry, looked up): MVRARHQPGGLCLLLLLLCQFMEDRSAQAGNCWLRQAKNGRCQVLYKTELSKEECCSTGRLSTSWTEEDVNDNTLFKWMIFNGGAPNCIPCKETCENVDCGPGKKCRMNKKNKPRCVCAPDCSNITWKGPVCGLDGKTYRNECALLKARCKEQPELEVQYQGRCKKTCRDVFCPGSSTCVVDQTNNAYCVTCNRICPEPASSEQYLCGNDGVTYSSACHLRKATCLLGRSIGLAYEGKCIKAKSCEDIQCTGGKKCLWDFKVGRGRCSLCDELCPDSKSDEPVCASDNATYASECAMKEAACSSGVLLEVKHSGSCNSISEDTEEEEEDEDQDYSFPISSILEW
The target of assay [6] is Fibroblast growth factor 2 (Homo sapiens) (UniProt P09038). Kind of assay: basic fibroblast growth factor binding to printed compounds – biochemical, small-molecule microarray, 635/667 nm fluorescence, primary screen (AID 1133). As to conditions: FGF2, fluorescence 635/667, higher = more signal.
Fibroblast growth factor 2 (Homo sapiens), sequence (P09038 whole entry, looked up): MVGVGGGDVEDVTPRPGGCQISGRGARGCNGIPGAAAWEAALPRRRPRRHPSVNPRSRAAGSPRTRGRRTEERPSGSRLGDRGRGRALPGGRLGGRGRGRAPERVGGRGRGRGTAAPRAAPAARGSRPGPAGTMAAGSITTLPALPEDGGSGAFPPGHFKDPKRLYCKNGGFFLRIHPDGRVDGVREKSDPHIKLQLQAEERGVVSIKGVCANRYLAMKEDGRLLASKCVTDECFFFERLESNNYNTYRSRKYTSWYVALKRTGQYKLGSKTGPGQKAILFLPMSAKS
A short description of assay [7]: JC-1 mitochondrial potential readout, lung cancer cells – cell-based, A549, JC-1 fluorescence, basal, 24 h, 100 nL, profiling panel (AID 1138).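 Also: A549 lung adenocarcinoma cells under basal conditions with no added stimulus; test concentration not given here.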 As to conditions: higher = more signal.
A further assay has as its system Lefty1. In words: Lefty1 protein binding to printed compounds – biochemical, small-molecule microarray, 635/667 nm fluorescence, primary screen (AID 1139). As to conditions: fluorescence 635/667, higher = more signal.
The test system of assay [8] is wheat germ agglutinin (Triticum aestivum), Alexa647-labelled. In words: Alexa647-WGA lectin binding to printed small molecules – biochemical, small-molecule microarray, 635/667 nm fluorescence, artefact control for SMM control-protein annotation, profiling panel (AID 1140).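 Also: score merges 667 nm feature emission with signal to noise over triplicate slides.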 As to conditions: WGA-A647 binding, 635 nm fluorescence, higher = more signal.
For assay [9], the target named is Luciferin 4-monooxygenase (Photinus pyralis) (UniProt P08659). Kind of assay: inhibition of purified Photinus pyralis luciferase – biochemical, luminescence, purified enzyme, 2006 set, primary screen (AID 1141).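 Also: cell-free assay with purified firefly luciferase at 100 ng per well in PBS; test concentration not given here.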 As to conditions: purified firefly luciferase, SteadyGlo luminescence, 30 min; higher = more signal, called active from +8 up or from −8 down.
Luciferin 4-monooxygenase (Photinus pyralis), sequence (P08659 whole entry, looked up): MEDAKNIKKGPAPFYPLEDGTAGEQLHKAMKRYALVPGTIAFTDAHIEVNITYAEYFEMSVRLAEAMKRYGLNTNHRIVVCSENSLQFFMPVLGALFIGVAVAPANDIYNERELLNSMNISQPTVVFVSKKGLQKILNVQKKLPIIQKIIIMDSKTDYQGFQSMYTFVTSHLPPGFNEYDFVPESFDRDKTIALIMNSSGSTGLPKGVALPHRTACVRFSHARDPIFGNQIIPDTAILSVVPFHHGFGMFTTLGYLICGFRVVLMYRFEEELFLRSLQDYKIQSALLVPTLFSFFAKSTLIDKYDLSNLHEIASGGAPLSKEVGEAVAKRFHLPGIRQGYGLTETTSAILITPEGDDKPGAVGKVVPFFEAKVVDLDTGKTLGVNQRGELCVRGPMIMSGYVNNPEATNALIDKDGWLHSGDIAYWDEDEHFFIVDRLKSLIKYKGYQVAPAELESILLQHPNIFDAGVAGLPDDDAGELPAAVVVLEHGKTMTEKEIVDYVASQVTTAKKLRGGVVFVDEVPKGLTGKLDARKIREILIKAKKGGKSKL
Assay [10] has as its system Wnt5a (protein binding on small-molecule microarray). Kind of assay: small molecules binding Wnt5a protein – biophysical, small-molecule microarray, 635/667 nm fluorescence, primary screen (AID 1142).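 Also: fluorescence read at 667 nm with signal to noise per printed feature.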 As to conditions: 635 nm fluorescence, higher = more signal.
Assay [11] is described as follows: ATP-based viability of Huh7 replicon cells – cell-based, CellTiter-Glo luminescence, basal, 48 h, cytotoxicity control for HCV replication inhibitor project, primary screen (AID 1143).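 Also: Huh7 hepatoma cells carrying a hepatitis C replication reporter with no stimulus; test concentration not given here.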 As to conditions: higher = more signal, called active from +8 up or from −8 down. For orientation: In antiviral work, replicon cells carry a viral genome segment that copies itself.

Assay [12] in a line: Pseudomonas biofilm growth suppression – PAO1 strain, BacTiter-Glo luminescence, LB-PBS, primary screen (AID 1144). As to conditions: P. aeruginosa PAO1 biofilm, 12 h, higher = more signal.
Assay [13] is described as follows: basal CRE-LacZ reporter activity in PC12 – cell-based, unstimulated, primary screen (AID 1145). As to conditions: no forskolin, luminescence, 4.5 h, higher = more signal, called active from +8 up or from −8 down.
A short description of assay [14]: forskolin-driven CRE-LacZ activity in PC12 – cell-based, CRE-LacZ reporter, forskolin-stimulated, primary screen (AID 1146).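 Also: PC12 cells with 6xCRE LacZ reporter stimulated by forskolin 10 µM; beta-galactosidase reporter signal reflecting CREB driven transcription.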 As to conditions: luminescence, 4.5 h, higher = more signal, called active from +8 up or from −8 down.
For assay [15], the target named is Streptavidin (Streptomyces avidinii) (UniProt P22629). Kind of assay: compounds binding control protein streptavidin – biophysical, small-molecule microarray, 635/667 nm fluorescence, artefact control for SMM compound annotation, primary screen (AID 1147).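 Also: signal reflects streptavidin binding to arrayed compounds as a control protein.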 As to conditions: higher = more signal.
Streptavidin (Streptomyces avidinii), sequence (P22629 whole entry, looked up): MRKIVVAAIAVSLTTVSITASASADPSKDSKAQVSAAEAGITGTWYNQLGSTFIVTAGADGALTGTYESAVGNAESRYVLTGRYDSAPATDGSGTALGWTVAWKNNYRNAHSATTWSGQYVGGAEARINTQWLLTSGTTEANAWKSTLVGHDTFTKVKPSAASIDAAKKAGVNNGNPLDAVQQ
Assay [16] can be described thus: probe aInhba binding on compound microarray – biochemical, small-molecule microarray, 635/667 nm fluorescence, primary screen (AID 1148).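 Also: score merges 667nm spot fluorescence with signal-to-noise for antibody binding to printed compounds.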 As to conditions: higher = more signal.
Assay [17] concerns the target Torsin-1A (Homo sapiens) (UniProt O14656). Kind of assay: TOR1A wild-type binding on microarray – cell lysate, small-molecule microarray, lysate, 635/667 nm, primary screen (AID 1149). As to conditions: COS7 hTOR1A-WT lysate, 635 nm fluorescence, higher = more signal.
Assay [18] has the same target. Kind of assay: torsin A mutant lysate binding on microarrays – cell lysate, small-molecule microarray, COS7 lysate, 635/667 nm fluorescence, primary screen (AID 1150).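 Also: score pools 667 nm emission and signal to noise measuring lysate protein binding.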 As to conditions: COS7 hTOR1A mutant lysate, 635 nm fluorescence, higher = more signal.
The subject of assay [19] is Sonic hedgehog protein (Shh). In words: Sonic hedgehog microarray binding compounds – biochemical, small-molecule microarray, 635/667 nm fluorescence, primary screen (AID 1151).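 Also: Shh protein binding to compounds spotted on small-molecule microarray slides; score combines spot fluorescence intensity with signal-to-noise across triplicate slides.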 As to conditions: 635 nm fluorescence, higher = more signal.

Torsin-1A (Homo sapiens), sequence (O14656 whole entry, looked up): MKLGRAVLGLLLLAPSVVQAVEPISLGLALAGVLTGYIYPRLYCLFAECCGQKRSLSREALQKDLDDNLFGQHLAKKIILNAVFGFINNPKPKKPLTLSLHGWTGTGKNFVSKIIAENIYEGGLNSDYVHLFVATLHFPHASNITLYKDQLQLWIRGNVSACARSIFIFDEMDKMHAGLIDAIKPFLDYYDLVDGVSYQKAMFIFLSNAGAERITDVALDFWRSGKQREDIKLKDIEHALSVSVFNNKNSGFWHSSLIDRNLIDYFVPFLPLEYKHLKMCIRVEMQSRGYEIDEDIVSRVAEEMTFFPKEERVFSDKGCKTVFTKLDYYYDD

For `COC(=O)Cn1c(C(=O)N2CCCC2)cc2c1C[C@H]1CN(C(=O)c3ccccc3)[C@@](Cc3ccc(F)cc3)(C(=O)OC)[C@@H]21`, the composite z-score was 0.712 in assay [1]; -0.25 in assay [2]; 0.386 in assay [3]; -0.288 in assay [4]; 0.237 in assay [5]; -0.438 in assay [6]. For the same compound, the composite z-score in the assay on Lefty1 is -0.3; in assay [8] it was 0.647; in assay [10] it was -0.164; in assay [15], 1.59; in [16], -0.123; with Torsin-1A (Homo sapiens) [17], 0.895. Besides, the composite z-score with Torsin-1A (Homo sapiens) [18] was -0.137; in assay [19], -0.271. Moreover, the z-score in [7] is 1.39; in assay [9] it was 1.22 (inactive); in assay [11], -1.83 (inactive); in assay [12] it was -0.288 (inactive); in assay [13] it was -0.182 (inactive); in [14], 0.105 (inactive).
For `Cc1ccc(S[C@]2(C(=O)NC(C)C)CC(=O)N(Cc3ccccc3C(F)(F)F)[C@@H]2c2ccc(CO)cc2I)cc1`, the composite z-score was 1.15 in [1]; -0.0732 in assay [2]; 0.955 in assay [3]; -0.515 in [4]; 0.0697 in assay [5]; -0.848 in assay [6]. Moreover, the composite z-score in the assay on Lefty1 is -1.03; in assay [8], -0.229; in assay [10], -0.38; in [15], -0.281; in assay [16], -0.239; with Torsin-1A (Homo sapiens) [17], -0.93. The composite z-score with Torsin-1A (Homo sapiens) [18] was -1.17; in [19], -0.181. The z-score is -0.279 in [7]; 1.35 (inactive) in assay [9]; -4.73 (inactive) in assay [11]; -0.9 (inactive) in [12]; -0.141 (inactive) in [13]; 1.12 (inactive) in assay [14].
As to `O=C(CS)NCCCCCCNC(=O)[C@@H]1C[C@@H]2C(=O)N3CCC[C@H]3C(=O)N2[C@@H]1c1cccc(OCCO)c1`, the composite z-score in assay [1] is 0.824; in assay [2] it was 1.13; in assay [3], 0.459; in assay [4] it was 0.642; in assay [5], 1.1; in assay [6], 1.59. Besides, the composite z-score in the assay on Lefty1 is 0.361; in assay [8], 0.832; in assay [10], 0.939; in assay [15], 0.283; in assay [16] it was -0.128; in the assay with Torsin-1A (Homo sapiens) [17], 1.19. Also, the composite z-score with Torsin-1A (Homo sapiens) [18] was found to be 1.34; in assay [19] it was 1.7. Also, the z-score in assay [7] was 0.503; in assay [9], -0.681 (inactive); in [11] it was -0.497 (inactive); in assay [12], -1.05 (inactive); in assay [13], -1.35 (inactive); in assay [14] it was -1.07 (inactive).
Turning to `[N-]=[N+]=NCc1ccccc1C[C@@]1(C(N)=O)N=C(c2ccc(OCCCO)cc2)O[C@@H]1c1ccccc1CN=[N+]=[N-]`, the composite z-score in assay [1] worked out at 1.13; in assay [2] it was 1.22; in assay [3], 0.0375; in assay [4] it was 0.761; in [5] it was 0.591; in assay [6], 0.653. In addition, the composite z-score in the assay on Lefty1 was -0.242; in assay [8], 0.756; in assay [10] it was 0.592; in assay [15], 1.13; in [16], -0.0418; with Torsin-1A (Homo sapiens) [17], 0.549. The composite z-score is 0.335 with Torsin-1A (Homo sapiens) [18] and -0.302 in [19]. Further, the z-score is 1.45 in assay [7]; -1.11 (inactive) in [9]; -2.14 (inactive) in assay [11]; 0.0387 (inactive) in assay [12]; 0.0451 (inactive) in assay [13]; 0.161 (inactive) in assay [14].
Take `CCOC(=O)C[C@H]1[C@H](OC(=O)c2ccc(-c3ccccc3)cc2)[C@@H](NC(=O)c2ccc3ccccc3n2)c2cc(OCCCO)ccc2N1C(=O)c1ccccc1`: the composite z-score was 1.14 in assay [1]; 1 in [2]; 0.059 in [3]; 0.702 in assay [4]; 0.779 in [5]; 0.736 in assay [6]. Further, the composite z-score turned out to be 0.815 with Lefty1; 0.262 in [8]; 0.111 in [10]; 0.968 in assay [15]; 0.109 in assay [16]; 0.448 with Torsin-1A (Homo sapiens) [17]. Moreover, the figures for the composite z-score (in the assay with Torsin-1A (Homo sapiens) [18]; in [19]) were 0.397 and 0.861, respectively. Besides, the z-score is -0.332 in assay [7]; 0.371 (inactive) in assay [9]; -0.727 (inactive) in assay [11]; 0.306 (inactive) in [12]; -0.477 (inactive) in assay [13]; -0.169 (inactive) in [14].
